{"source": "PubChem BioAssay AID652010", "about": "(The Scripps Research Institute Molecular Screening Center, 2013)", "note": "In all, about 370,000 compounds went through this assay and about 4,100 (1.1%) were called active. The sample holds actives, similar compounds and a random draw of the others, so the mix is not that of the screen. Unmarked numbers belong to inactive results.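 How the source made its calls: active means inhibition above the mean over all tested compounds plus 3 SD (cut at about 3.6% in these data); inactive means the rest.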", "data": [{"experiment": "DAX1 (NR0B1) inhibitors on StAR promoter, primary screen, cell-based, luminescence, SF-1 (NR5A1), full-length DAX-1 (AID 652010);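 further: 0% = DAX-1 cells with DMSO and 100% = cells lacking DAX-1 with DMSO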", "conditions": "HEK293T StAR-luciferase reporter, SF-1/DAX-1 repression relief; at 6.8 µM; stronger effect = higher value", "values": [{"smiles": "Cc1cc(Br)cn2c(Cc3ccccc3C(F)(F)F)c(-c3ccc(C#N)cc3)nc12", "inhibition": "-0.14%"}, {"smiles": "CC(C)c1nc2cc(C(=O)NC(C)c3cnn(C)c3)ccc2o1", "note": "(configuration not stated)", "inhibition": "-0.03%"}, {"smiles": "Cc1ccc(CS(=O)Cc2ccc(C(=O)N3CCOCC3)o2)cc1", "note": "(configuration not stated)", "inhibition": "-0.29%"}, {"smiles": "Cn1c(SCC(=O)c2ccccc2)ncc(C(=O)Nc2ccc(F)cc2)c1=O", "inhibition": "0.92%"}, {"smiles": "O=C(c1c[nH]c2ccccc12)N1CCC(Oc2cccnc2)CC1", "inhibition": "-0.43%"}, {"smiles": "CCCC[C@H]1C2CC(OC(=O)NCc3ccccc3)C(C2)[C@H]2CCCCN21", "note": "(some centres not stated)", "inhibition": "-0.27%"}, {"smiles": "C=CC1=CCN(S(=O)(=O)C(C)(C)C)[C@@H]1CCO", "inhibition": "-0.3%"}, {"smiles": "CC(C)CNC(=O)OCc1cn(Cc2ccc(F)cc2)nn1", "inhibition": "-0.13%"}, {"smiles": "Cc1ccc(C(=O)NN(CCC#N)C2=NS(=O)(=O)c3ccccc32)cc1", "inhibition": "0.06%"}, {"smiles": "Cc1cc(C)cc(NC(=O)N2CCC(N(C)CCC(C)C)CC2)c1", "inhibition": "1.03%"}, {"smiles": "Cn1nc(-c2ccccc2)c(CSc2cccc(Cl)c2)c1Cl", "inhibition": "-0.99%"}, {"smiles": "Cc1sc(NC(=O)c2ccc3ncsc3c2)c(C(N)=O)c1C", "inhibition": "10.2% (active)"}, {"smiles": "CCCCSc1nnc(-c2ccc(NC(=O)CC)cc2)n1C", "inhibition": "-0.29%"}, {"smiles": "CSc1nc2nc3c(c(=O)n2[nH]1)CCC3", "inhibition": "-0.21%"}, {"smiles": "CC(C)(C)n1nc(C2CC2)c(Br)c1NC(=O)c1ccccc1F", "inhibition": "-1.59%"}, {"smiles": "Cc1cccc(C)c1NC(=O)c1ccc(CN2CCc3ccccc3C2)cc1", "inhibition": "-0.37%"}, {"smiles": "CN(CCNC(=O)c1cc2c(-c3ccccc3F)nn(C)c2s1)C1CCCCC1", "inhibition": "0.74%"}, {"smiles": "Cc1csc(SCC(=O)Nc2sccc2C#N)n1", "inhibition": "10.3% (active)"}, {"smiles": "CC(C)(C)c1ccc(S(=O)(=O)NCC2CCN(C(=O)C(=O)c3cc4ccccc4o3)CC2)cc1", "inhibition": "-1.6%"}, {"smiles": "NC1=NN(c2cccc(C(=O)O)c2)C(=O)C1", "inhibition": "-0.57%"}, {"smiles": "Brc1ccc2nc(N3CCCC3)sc2c1", "inhibition": "7.95% (active)"}, {"smiles": "O=C(c1ccc(-c2ccccc2)cc1)C1CCCN(C(=O)c2cncs2)C1", "note": "(configuration not stated)", "inhibition": "-0.34%"}, {"smiles": "O=C(CSc1nc2ccccc2n1Cc1ccccc1)NNC(=S)Nc1ccccc1", "inhibition": "-1.17%"}, {"smiles": "Cc1nc2cc(NC(=O)Nc3cccc(F)c3)ccc2n1C", "inhibition": "5.18% (active)"}, {"smiles": "COc1ccc(N/N=C2/CCCCC2=O)cc1", "inhibition": "4.31% (active)"}, {"smiles": "CCOC(=O)c1c(S(=O)(=O)NCC(=O)Nc2ccc(C)cc2)c(C)n(C)c1C", "inhibition": "-0.57%"}, {"smiles": "CCOC(=O)c1c(S(=O)(=O)Nc2cccc(Cl)c2)c(C)n(C)c1C", "inhibition": "1.63%"}, {"smiles": "Cc1ccccc1Nc1nc(N)nc(CSc2ccccc2)n1", "inhibition": "6.39% (active)"}, {"smiles": "O=C(CSc1nc2ccccc2s1)N=Nc1c(O)[nH]c2ccccc12", "inhibition": "0.2%"}, {"smiles": "Cc1cccc(NC(=O)C[C@H]2CC[C@H]3[C@@H](COc4ccc(NC(=O)Nc5ccccc5)cc4C(=O)N3C)O2)c1", "inhibition": "0%"}, {"smiles": "O=S1(=O)c2c(cccc2N2CC[C@H](O)C2)O[C@@H]2CCN1C2", "inhibition": "-0.61%"}, {"smiles": "Cc1ccc(C(=O)Nc2ccc(C)c(S(=O)(=O)N(C)C)c2)s1", "inhibition": "4.23% (active)"}, {"smiles": "Cc1cc(OCCCC(=O)NCCN2C(=O)S/C(=C\\c3cccnc3)C2=O)ccc1Cl", "inhibition": "-0.22%"}, {"smiles": "S=C1NC(c2ccccc2)=NCN1c1ccc(Br)cc1", "inhibition": "0%"}, {"smiles": "COc1cc(C2CC(=O)Oc3cc(OC)c(OC)c(OC)c32)cc(OC)c1OC", "note": "(configuration not stated)", "inhibition": "0.24%"}, {"smiles": "CCc1ccc(CN2C(=O)c3ccccc3C2C(=O)NCC2CCCO2)cc1", "note": "(configuration not stated)", "inhibition": "-0.05%"}, {"smiles": "COc1ccccc1Cc1c(-c2ccc(F)cc2)nc2ccc(C)cn12", "inhibition": "4.57% (active)"}, {"smiles": "COc1ccccc1C(=O)N1C(CC(=O)Nc2ccccc2C)C(=O)NC2CCCCC21", "note": "(configuration not stated)", "inhibition": "-0.35%"}, {"smiles": "CN(C)CCN(C(=O)CN1C(=O)c2ccccc2C1=O)c1nc2cc3c(cc2s1)OCCO3", "inhibition": "4.33% (active)"}, {"smiles": "CC(C)CSc1nnc(-c2cccnc2)n1Cc1ccccc1", "inhibition": "-1.22%"}, {"smiles": "CC(OC(=O)CNC(=O)c1ccco1)C(=O)Nc1ccc(Cl)cn1", "note": "(configuration not stated)", "inhibition": "-0.16%"}, {"smiles": "CCOc1cccc(C(=O)Nc2cnn(Cc3ccccc3)c2)c1", "inhibition": "-0.67%"}, {"smiles": "Cc1c(C(=O)NC2CCCCC2)oc2ccccc12", "inhibition": "0.4%"}, {"smiles": "O=C1[C@@H]2C(c3cccnc3)=NO[C@@H]2C(=O)N1c1ccc(Cl)cc1Cl", "inhibition": "-0.39%"}, {"smiles": "COC(=O)[C@]12C[C@H](CC(=O)N3CCOCC3)C(=O)N(Cc3ccc(Cl)cc3Cl)C1=C[C@H](C(C)C)O[C@@H]2C1CC1", "inhibition": "-0.52%"}, {"smiles": "O=C(c1cc(C2CCCCN2S(=O)(=O)c2ccccc2)on1)N1CCOCC1", "note": "(configuration not stated)", "inhibition": "-1.39%"}, {"smiles": "COc1cccc(CNC(=O)[C@H]2CCCN2C(=O)[C@H]2CCCN2C(=O)C2CCCCC2)c1", "inhibition": "-1.49%"}, {"smiles": "O=C(NCc1cccs1)C1CCCN(S(=O)(=O)c2ccc([N+](=O)[O-])cc2)C1", "note": "(configuration not stated)", "inhibition": "-0.52%"}, {"smiles": "Cc1cc(C#N)c(SCC(N)=O)nc1-c1ccc(F)cc1", "inhibition": "0.32%"}, {"smiles": "COc1cc(NC(=O)c2ccc(-c3csc(C)n3)cc2)c(OC)cc1Cl", "inhibition": "0.05%"}, {"smiles": "O=C(Nc1ccc2c(c1)CCC2)c1ccc(Br)s1", "inhibition": "11.2% (active)"}, {"smiles": "O=[N+]([O-])c1ccc2oc(-c3cccc(O)c3)nc2c1", "inhibition": "5.24% (active)"}, {"smiles": "O=S(=O)(Nc1ccc2nc(-c3ccco3)[nH]c2c1)c1ccccc1", "inhibition": "-0.15%"}, {"smiles": "FC(F)(F)c1cccc(Cn2ccc3ccc(-c4ccc5ccn(Cc6ccccc6)c5c4)cc32)c1", "inhibition": "-1.01%"}, {"smiles": "CCCOc1ccc(Oc2c(Cl)cnn(Cc3cccc4ccccc34)c2=O)cc1", "inhibition": "0.1%"}, {"smiles": "O=C1/C(=C\\Nc2ccccc2)CCN1c1ncccn1", "inhibition": "0.43%"}, {"smiles": "COc1ccc(-n2c(SCC(=O)NC3CCCC3)nnc2-c2ccncc2)cc1", "inhibition": "-0.56%"}]}]}
